HT1080 IDH1KD tx = kills HT-1080 cells with IDH1 knockdown; HT-1080 IDH1 knockdown viability, ATP luminescence, 48 h; Potency, µM (top dose mostly 46.1 µM), for the others: at the top dose activity, negative = toxicity, usual class: cytotoxic; hit rate 2% among 360,000; AID 686971;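 note: potency is the fitted concentration of half-maximal effect; 0% = DMSO wells and -100% = cell-free medium wells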
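IDH1KD HT-1080 cells, 750/well, RPMI + 5% FBS; compound pinned after 2 h settling; 48 h, 37 °C; CellTiter-Glo luminescence; % activity normalised to DMSO and no-cell wells; curves fitted, classed by r2 and efficacy.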
TDP1 cell CPT = DT40-hTDP1 cell growth loss with CPT; AID 686979; Potency, µM (titrated, usually from 46.2 µM), without a hit: top-dose activity change, negative = growth inhibition, most hits filed as inhibitors; chicken DT40 Tdp1-/-;hTDP1 cells + 20 nM CPT, ATP luminescence, 48 h; hit rate 12% among 420,000; note: potency is the fitted concentration of half-maximal effect; nearly all actives have a fitted effect of over 55% in size
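Cell growth measured by CellTiter-Glo luminescence after a minimum 48 h, 37 C compound exposure with 20 nM CPT in Tdp1-knockout DT40 cells stably expressing hTDP1, seeded 400/well; qHTS titration format.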
IL1B secr inh = blocks inflammasome-driven IL-1 beta release; THP-1 LPS/ATP IL-1B secretion, AlphaLISA, 16 h; stronger effect = lower value; activity change, % at 57.5 µM; hit rate 4.7% among 360,000; in the data active = activity change below about -50%; inconclusive = mostly about -30% to -49%
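Secreted IL-1B measured by AlphaLISA bead assay after 16 h compound exposure of THP-1 cells; compounds (final up to 57.5 uM) added 1 h before LPS (250 ng/mL) and ATP (1.25 mM) stimulation; lower signal means less secretion.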
ALOX12 inh = inhibitors of human 12S-lipoxygenase ALOX12. purified 12hLO, xylenol orange hydroperoxide absorbance. Potency, µM (highest dose often 108 µM), for the others: top-dose activity change, negative = inhibition, actives largely listed as inhibitors. hit rate 1.1% among 580,000; note: potency is the fitted concentration of half-maximal effect
Target sequence (P18054 whole entry, looked up): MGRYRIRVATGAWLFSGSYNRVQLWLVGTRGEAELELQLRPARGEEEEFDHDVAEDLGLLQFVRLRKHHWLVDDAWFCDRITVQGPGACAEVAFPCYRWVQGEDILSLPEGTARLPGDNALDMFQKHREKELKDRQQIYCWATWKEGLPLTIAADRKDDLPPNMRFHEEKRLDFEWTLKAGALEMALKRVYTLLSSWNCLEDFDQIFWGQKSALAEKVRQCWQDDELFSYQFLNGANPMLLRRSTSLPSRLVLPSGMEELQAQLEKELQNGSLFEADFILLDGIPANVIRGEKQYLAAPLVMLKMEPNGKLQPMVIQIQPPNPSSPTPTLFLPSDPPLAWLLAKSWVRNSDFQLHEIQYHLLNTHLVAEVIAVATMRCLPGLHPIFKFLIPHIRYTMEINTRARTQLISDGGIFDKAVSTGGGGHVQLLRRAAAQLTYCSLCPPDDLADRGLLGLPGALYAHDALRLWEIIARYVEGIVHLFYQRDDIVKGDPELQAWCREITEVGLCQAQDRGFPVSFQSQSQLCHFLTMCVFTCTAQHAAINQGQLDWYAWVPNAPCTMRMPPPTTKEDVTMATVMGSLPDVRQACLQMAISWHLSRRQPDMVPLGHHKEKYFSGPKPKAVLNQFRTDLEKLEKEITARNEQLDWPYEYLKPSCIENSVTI
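Hydroperoxide product was detected by ferrous iron/xylenol orange as the 573 to 405 nm absorbance ratio. Arachidonic acid at 40 uM (final) was turned over for 30 min at room temperature by 150 nM human 12hLO, pH 7.0 Hepes buffer, after 15 min compound preincubation.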
TDP1 cell noCPT = qHTS for Inhibitors of human tyrosyl-DNA phosphodiesterase 1 (TDP1): qHTS in cells in absence of CPT | hit rate 15% among 420,000 | DT40 Tdp1-/- hTDP1 cells, no CPT, ATP luminescence, 48 h | Potency, µM (highest dose often 46.2 µM), without a hit: at the highest dose activity change, negative = growth inhibition, most hits filed as inhibitors; note: potency is the fitted concentration of half-maximal effect; nearly all actives have a fitted effect of over 55% in size
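Compound effects on proliferation are scored in DT40 Tdp1-/-;hTDP1 cells in the absence of CPT. ATP levels (CellTiter-Glo luminescence) are recorded after a ≥48 hr, 37 °C incubation.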
HT1080-NT tox = kills 2HG-producing HT-1080-NT fibrosarcoma cells; HT-1080-NT fibrosarcoma viability, CellTiter-Glo ATP luminescence, 48 h; Potency, µM (doses to about 46.1 µM), for inactives: at the highest dose activity, negative = less viability, hits mostly cytotoxic; hit rate 1.6% among 360,000;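 note: NT is the 2HG producing partner of a matched IDH1 knockdown line; potency is the fitted concentration of half-maximal effect; 0% = DMSO-treated cells and -100% = media-only wells without cells; nearly all actives have a fitted effect of over 55% in size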
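HT-1080-NT fibrosarcoma cells (2HG-overproducing), 750 cells/well in RPMI with 5% FBS, dosed after 2 h and incubated 48 h at 37C. CellTiter-Glo luminescence normalized to DMSO and no-cell wells; concentration-response curves fitted and classed.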
The depositor's hits bear a star; i = inactive; ? = inconclusive; . = not tested or not shown; ! = a repeat was not active. The full list was thinned out, with hits kept by preference. Unless noted, calls come from the whole dose curve; as a rule, active = well fitted curve in the direction sought with a large enough effect; inconclusive = small, poorly fitted or top-dose-only effect, or another doubt; inactive = no such curve, though single readings can be large; an effect the other way counts as inactive or inconclusive. Unless noted, % is set by controls: 0 for no effect and ±100 for the full control effect.

SMILES	HT1080 IDH1KD tx	TDP1 cell CPT	IL1B secr inh	ALOX12 inh	TDP1 cell noCPT	HT1080-NT tox
Nc1ccc(C(=O)NN2C(=O)[C@H](Cl)C2c2ccc(Cl)cc2)cc1 (stereo partly specified)	18µM*	3.7µM*	-104*	?	3.7µM*	?
CC1CN(Cc2ccc(Cl)cc2Cl)CC(C)O1 (stereo unspecified)	0%	-3%	45	0.63µM*	?	15%
Oc1ccc(C[C@H]2CNCCN2CC2(c3ccccc3)CC2)cc1	-12%	21µM*	-61*	-27%	?	-1%
Cc1ccc(S(=O)(=O)CC(=O)N2CCCCCC2)cc1	-1%	-18%	-2	0%	-8%	0%
CCn1c(SCC(=O)Nc2ccccc2)nc2c1c(=O)n(C)c(=O)n2C	0%	-17%	24	-8%	-17%	-7%
O=C(Nc1ccc(Cl)c([N+](=O)[O-])c1)C(Sc1ccccc1)c1ccccc1 (stereo unspecified)	21µM*	?	-83*	-20%	?	?
O=C1CC(SCc2nc3ccccc3[nH]2)C(=O)N1c1cccc(Cl)c1 (stereo unspecified)	19%	?	11	0%	13µM*	13%
CCOC(=O)c1c(C)[nH]c(C)c1C(=O)COC(=O)C1CCCN1S(=O)(=O)c1ccccc1F (stereo unspecified)	0%	12µM*	27	34%	15µM*	1%
O=C1C=CC2(O[C@H](c3ccccc3)[C@@H](c3ccccc3)O2)[C@H](Sc2ccccc2O)C1	3.3µM*	0.46µM*	-117*	?	0.58µM*	4.6µM*
CC(C)N(CCNC(=O)c1cc(C2CC2)nc2ccccc12)C(C)C	.	.	.	6%	.	.
O=C(COC(=O)c1n[nH]c2ccccc12)Nc1ccccc1	24%	8%	-11	-1%	-8%	-1%
COc1ccc(CNC(=O)c2cccc3c(-c4cccnc4)coc23)cc1OC	?	1.2µM*	-20	?	1.5µM*	?
COC(=O)CCCN(C)C(=O)c1cc(-c2ccncc2)nc2ccccc12	.	.	.	0%	.	.
CCCCc1nc(CN2CCN(c3cccc(F)c3C#N)CC2)no1	.	.	.	-23%	.	.
O=C(NC1CC(c2cc(NCCO)ncn2)C1)c1cc2ccccc2[nH]1 (stereo unspecified)	.	.	.	19%	.	.
COc1ccc(NC(=O)CC2C(=O)N(c3cccc(OC)c3)C(=O)N2Cc2cccnc2)cc1 (stereo unspecified)	.	?	.	-15%	?	.
CCN(CC)CCN(C(=O)c1ccc([N+](=O)[O-])cc1)c1nc2c(OC)cccc2s1	-5%	-12%	14	-28%	?	1%
CN[C@H]1CCc2cc(OC)c(OC)c(OC)c2-c2ccc(OC)c(=O)cc21	12%	0.021µM*	33	-9%	0.13µM*	0%
CCc1nc(OCC(=O)c2ccccc2)c(C#N)c2c1COC(C)(C)C2	0%	?	-8	40%	18µM*	5%
CC(C)c1ncncc1C(=O)NCCNc1cnccn1	.	.	.	8%	.	.
Cc1nc(-c2ccc(C)c(S(=O)(=O)N3CCC(C(=O)Nc4ccc(Cl)cc4)CC3)c2)no1	.	16µM*	.	?	?	.
COc1ccc2sc(-c3ccc(S(C)(=O)=O)cc3)c(-c3ccc4c(c3)OCCO4)c2c1	-1%	?	-26	2%	?	0%
O=C1CC(SC(=Nc2ccccc2)Nc2ccccc2)C(=O)N1c1cccc(Cl)c1 (stereo unspecified)	23µM*	?	-6	-10%	18µM*	?
COc1cc2c(O)c3c(c(-c4ccc5c(c4)OCO5)c2cc1OC)C(=O)OC3	2.5µM*	1.8µM*	-19	?	3.3µM*	2.5µM*
CCOC(=O)CCC(=O)NNC(=O)c1ccc(NC(=O)c2ccccc2)cc1	-4%	18µM*	-8	177%	?	-7%
SMILES	HT1080 IDH1KD tx	TDP1 cell CPT	IL1B secr inh	ALOX12 inh	TDP1 cell noCPT	HT1080-NT tox
COc1ccc(Cl)cc1NC(=O)Cn1c(=O)n(Cc2cccs2)c(=O)c2cccnc21	.	?	.	-20%	18µM*	.
Cc1ccccc1Nc1nc(N)c2ccccc2n1	16µM*	?	-96*	-2%	?	?
Cc1nnc(-c2ccncc2)nc1C	.	.	.	10%	.	.
C(=C\c1c[nH]c2ccccc12)/c1ccnc2ccccc12	.	?	.	.	20µM*	.
CCOc1ccccc1NC(=O)CC(c1ccc(F)cc1)N1Cc2ccccc2C1=O (stereo unspecified)	.	16µM*	.	-6%	16µM*	.
c1coc(CNc2nc(NCc3ccco3)c3ccccc3n2)c1	.	11µM*	.	.	13µM*	.
NNc1cc(Cl)c(Cl)cc1[N+](=O)[O-]	.	.	.	99%	.	.
COc1cccc(N2CCN(C(=O)c3ccc(CS(=O)c4ccc(Cl)cc4)o3)CC2)c1 (stereo unspecified)	1.8µM*	0.73µM*	24	?	0.92µM*	?
CCc1ccc(-c2csc(NC(=O)c3ccc4c(c3)NC(=O)C(C)S4)n2)cc1 (stereo unspecified)	.	.	.	-6%	.	.
CC1CN(C)C(C)(C)CC1O (stereo unspecified)	.	.	.	21%	.	.

Screens deposited in PubChem BioAssay by National Center for Advancing Translational Sciences (NCATS).
